Assay results: PubChem BioAssay
Active and inactive are the calls of the source.

How the values were obtained:
[1] = E. coli DRC41 culture turbidity changes, primary screen, E. coli filamentation inducer project, strain DRC41, OD650, 48 h (AID 1152);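 also: E. coli MC1000 strain DRC41 lacking acrAB efflux pump and sulA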; conditions: E. coli DRC41 (acrAB sulA), higher = more signal, called active from +8 up or from −8 down
[2] = small-molecule binders of probe aLefty1, primary screen, biochemical, small-molecule microarray, 635/667 nm fluorescence (AID 1153); conditions: higher = more signal;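 also: score merges spot fluorescence with signal-to-noise ratio from the scanned slide images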
[3] = PSAC antagonists in infected red cells, primary screen, cell-based, P. falciparum Indochina, OD700, 1 h (AID 1154); conditions: P. falciparum Indochina infected RBC osmotic lysis, higher = more signal, called active from +8 up or from −8 down
[4] = PSAC antagonists in infected red cells, primary screen, cell-based, P. falciparum Indochina, OD700, 2 h (AID 1155);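 also: lysis reports solute entry through the parasite surface anion channel PSAC; channel blockers reduce lysis of infected cells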; conditions: P. falciparum Indochina infected erythrocytes, osmotic lysis OD700; higher = more signal, called active from +8 up or from −8 down
[5] = osmotic lysis modulators in infected erythrocytes, primary screen, PSAC antagonist project, cell-based, P. falciparum Indochina, OD700, 3 h (AID 1156); conditions: higher = more signal, called active from +8 up or from −8 down
[6] = PSAC antagonists in infected red cells, primary screen, cell-based, P. falciparum Indochina, OD700, 18 h (AID 1157); conditions: P. falciparum Indochina infected erythrocytes, osmotic lysis OD700, 18 h; higher = more signal, called active from +8 up or from −8 down
[7] = modulators of S6 phosphorylation in cells, primary screen, cell-based, A549, cytoblot, luminescence, serum-stimulated (AID 1158); conditions: A549 phospho-S6 cytoblot, 5 h, higher = more signal;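 also: serum-stimulated A549 lung adenocarcinoma cells; signal is phosphorylated S6 detected by cytoblot immunostaining with HRP secondary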
[8] = molecular target: NADPH oxidase 2 (Homo sapiens) (UniProt P04839); experiment: NOX2-dependent H2O2 signal modulators, primary screen, NOX inhibitor project, cell-based, HEK293-NOX2, PMA-stimulated, Amplex Red fluorescence (AID 1159); conditions: 45 min, higher = more signal, called active from +8 up or from −8 down; also: test concentration not given here
[9] = molecular target: NADPH oxidase 4 (Homo sapiens) (UniProt Q9NPH5); experiment: NOX4-dependent H2O2 signal modulators, primary screen, NOX inhibitor project, cell-based, HEK293-NOX4, tetracycline-induced, Amplex Red fluorescence (AID 1160); conditions: 45 min, higher = more signal, called active from +8 up or from −8 down
[10] = molecular target: NADPH oxidase 5 (Homo sapiens) (UniProt Q96PH1); experiment: NOX5-dependent H2O2 signal modulators, primary screen, NOX inhibitor project, cell-based, HEK293-NOX5, Amplex Red fluorescence (AID 1161); conditions: HEK293-NOX5, ionomycin, 45 min, higher = more signal
[11] = A549 cell viability effects, profiling panel, calcein-AM fluorescence, 48 h, basal (AID 1162); conditions: higher = more signal; also: test concentration not given here
[12] = adipocyte viability effects, profiling panel, cell-based, 3T3-L1 adipocytes, calcein-AM fluorescence, 48 h, basal (AID 1163); conditions: 3T3-L1 adipocytes viability, higher = more signal; also: test concentration not given here
[13] = HepG2 cell viability effects, profiling panel, calcein-AM fluorescence, 48 h, basal (AID 1164); conditions: higher = more signal; also: test concentration not given here
[14] = MM1S cell viability effects, profiling panel, calcein-AM fluorescence, 48 h, basal (AID 1165); conditions: higher = more signal;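 also: viability of MM1S multiple myeloma cells under basal unstimulated conditions; test concentration not given here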
[15] = basal RPMI8226 viability, no added stimulus, profiling panel, cell-based, calcein-AM fluorescence, 48 h, PK04 Diversity Set (AID 1166); conditions: RPMI8226 myeloma viability, higher = more signal;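 also: cells grown under basal conditions without added stimulus; test concentration not given here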
[16] = basal HepG2 mitochondrial membrane potential changes, profiling panel, cell-based, JC-1 fluorescence, 24 h, 100 nL compound (AID 1167); conditions: higher = more signal; also: test concentration not given here
[17] = basal 3T3-L1 adipocyte mitochondrial potential changes, profiling panel, cell-based, JC-1 fluorescence, 3T3-L1 adipocytes, 24 h, 100 nL compound (AID 1168); conditions: JC-1 mitochondrial fluorescence, higher = more signal, called active from +8 up or from −8 down; also: test concentration not given here
[18] = basal RPMI8226 mitochondrial membrane potential changes, profiling panel, cell-based, JC-1 fluorescence, 24 h, 100 nL compound (AID 1169); conditions: RPMI8226 myeloma, JC-1 mitochondrial potential fluorescence, higher = more signal; also: test concentration not given here
[19] = basal MM1S mitochondrial membrane potential changes, profiling panel, cell-based, JC-1 fluorescence, 24 h, 100 nL compound (AID 1170); conditions: higher = more signal; also: test concentration not given here
[20] = A549 lung cancer cell viability effects, profiling panel, resazurin fluorescence, 24 h, PK04 Diversity Set (AID 1171); conditions: higher = more signal, called active from +8 up or from −8 down; also: test concentration not given here

Chain of NADPH oxidase 5 (Homo sapiens) (Q96PH1 whole entry, looked up): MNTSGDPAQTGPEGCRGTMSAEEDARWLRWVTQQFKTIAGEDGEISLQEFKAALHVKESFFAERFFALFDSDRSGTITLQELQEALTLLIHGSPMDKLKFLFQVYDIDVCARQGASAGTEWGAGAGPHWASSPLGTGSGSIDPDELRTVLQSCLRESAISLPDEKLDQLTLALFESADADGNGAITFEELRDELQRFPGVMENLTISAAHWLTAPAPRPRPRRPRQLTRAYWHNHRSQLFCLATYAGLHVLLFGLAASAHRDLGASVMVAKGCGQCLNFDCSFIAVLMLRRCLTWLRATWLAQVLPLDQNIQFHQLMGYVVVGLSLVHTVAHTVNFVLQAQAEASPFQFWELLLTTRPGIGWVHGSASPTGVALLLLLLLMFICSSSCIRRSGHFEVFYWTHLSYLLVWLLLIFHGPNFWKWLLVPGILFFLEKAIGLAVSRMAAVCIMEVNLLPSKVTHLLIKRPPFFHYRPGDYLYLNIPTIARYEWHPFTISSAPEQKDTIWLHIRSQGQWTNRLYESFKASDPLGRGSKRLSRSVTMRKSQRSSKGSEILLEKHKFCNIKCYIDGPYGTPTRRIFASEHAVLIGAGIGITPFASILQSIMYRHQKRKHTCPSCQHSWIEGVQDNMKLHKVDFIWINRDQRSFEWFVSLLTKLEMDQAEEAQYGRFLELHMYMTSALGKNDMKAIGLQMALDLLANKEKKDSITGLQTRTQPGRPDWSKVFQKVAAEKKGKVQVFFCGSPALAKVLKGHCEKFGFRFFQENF
Chain of NADPH oxidase 4 (Homo sapiens) (Q9NPH5 whole entry, looked up): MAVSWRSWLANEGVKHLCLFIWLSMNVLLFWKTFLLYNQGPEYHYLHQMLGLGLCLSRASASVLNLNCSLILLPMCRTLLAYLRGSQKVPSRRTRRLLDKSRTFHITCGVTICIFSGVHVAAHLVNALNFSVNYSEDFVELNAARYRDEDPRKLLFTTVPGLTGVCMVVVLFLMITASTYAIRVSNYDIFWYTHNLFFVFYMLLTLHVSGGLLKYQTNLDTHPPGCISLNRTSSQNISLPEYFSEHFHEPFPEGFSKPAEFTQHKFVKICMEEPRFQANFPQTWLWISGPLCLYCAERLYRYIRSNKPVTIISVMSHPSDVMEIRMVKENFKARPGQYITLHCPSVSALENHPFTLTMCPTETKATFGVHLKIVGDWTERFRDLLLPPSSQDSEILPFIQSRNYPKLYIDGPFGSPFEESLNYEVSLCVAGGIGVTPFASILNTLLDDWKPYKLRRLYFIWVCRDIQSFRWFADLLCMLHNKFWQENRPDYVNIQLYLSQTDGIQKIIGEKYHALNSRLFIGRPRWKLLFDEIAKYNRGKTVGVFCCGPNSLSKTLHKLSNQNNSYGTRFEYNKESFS
Chain of NADPH oxidase 2 (Homo sapiens) (P04839 whole entry, looked up): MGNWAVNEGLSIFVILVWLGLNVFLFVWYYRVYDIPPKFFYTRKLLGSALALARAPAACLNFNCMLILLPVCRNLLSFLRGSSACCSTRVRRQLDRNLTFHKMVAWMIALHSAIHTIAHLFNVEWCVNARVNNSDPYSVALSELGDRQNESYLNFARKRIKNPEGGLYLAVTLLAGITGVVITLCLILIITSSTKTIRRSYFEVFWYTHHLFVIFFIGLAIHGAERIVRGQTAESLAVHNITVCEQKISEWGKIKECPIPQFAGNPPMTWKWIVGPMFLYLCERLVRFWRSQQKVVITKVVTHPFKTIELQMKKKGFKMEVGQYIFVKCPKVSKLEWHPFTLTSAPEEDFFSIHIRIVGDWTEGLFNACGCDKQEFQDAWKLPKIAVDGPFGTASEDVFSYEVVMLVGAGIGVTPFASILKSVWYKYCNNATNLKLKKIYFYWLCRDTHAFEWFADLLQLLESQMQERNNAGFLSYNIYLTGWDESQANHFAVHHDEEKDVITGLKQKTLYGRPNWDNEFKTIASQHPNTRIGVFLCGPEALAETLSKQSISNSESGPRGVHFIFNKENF

| Compound | z-score [1] | composite z-score [2] | z-score [3] | z-score [4] | z-score [5] | z-score [6] | z-score [7] | z-score [8] | z-score [9] | z-score [10] | z-score [11] | z-score [12] | z-score [13] | z-score [14] | z-score [15] | z-score [16] | z-score [17] | z-score [18] | z-score [19] | z-score [20] |
| --- | --- | --- | --- | --- | --- | --- | --- | --- | --- | --- | --- | --- | --- | --- | --- | --- | --- | --- | --- | --- |
| COc1ccc(C#Cc2ccc3c(c2)[C@]2(C(=O)N3)[C@H](C(=O)Nc3nc4ccccc4s3)[C@H]3C(=O)O[C@H](c4ccccc4)[C@H](c4ccccc4)N3[C@@H]2c2ccc(OCCO)cc2)cc1 | -0.368 (inactive) | -0.0186 | 2.85 (inactive) | 1.41 (inactive) | -0.521 (inactive) | 0.81 (inactive) | 0.13 | 0.578 (inactive) | 0.0813 (inactive) | -1.04 | -0.255 | 0.183 | 0.044 | -2.63 | -0.988 | -3.48 | -1.95 (inactive) | -1.21 | -2.1 | 0.135 (inactive) |
| COCCOC(=O)N1C(=O)[C@@]2(c3cc(C#CCCO)ccc31)[C@H](C(=O)N1CCc3cc(OC)c(OC)cc3C1)[C@H]1C(=O)O[C@H](c3ccccc3)[C@H](c3ccccc3)N1[C@@H]2c1ccccc1OCCO | 0.718 (inactive) | 1.33 | 3.62 (inactive) | 0.928 (inactive) | 1.6 (inactive) | 1.05 (inactive) | 0.0854 | 1.72 (inactive) | 1.7 (inactive) | -0.204 | 0.373 | 0.514 | 1.61 | 1.1 | 0.458 | 0.228 | 1.58 (inactive) | -0.647 | -1.23 | 0.456 (inactive) |
| O=C(NCC(F)(F)F)[C@@H]1c2ccccc2C(=O)N(CC23CC4CC(CC(C4)C2)C3)[C@H]1c1ccc(CO)cc1 | 1.17 (inactive) | 0.0585 | 0.75 (inactive) | -0.399 (inactive) | -0.2 (inactive) | -0.264 (inactive) | 3.83 | 0.49 (inactive) | -0.0154 (inactive) | 0.19 | 1.5 | 1.27 | 2.14 | -0.347 | 0.777 | 1.08 | -0.154 (inactive) | 0.417 | -0.457 | 0.637 (inactive) |
| COCCOC(=O)N1C(=O)[C@@]2(c3cc(C#CC4(O)CCCCCC4)ccc31)[C@H](C(=O)NC[C@H](O)c1ccccc1)[C@H]1C(=O)O[C@H](c3ccccc3)[C@H](c3ccccc3)N1[C@@H]2c1ccc(O)cc1 | 0.664 (inactive) | 0.501 | 0.954 (inactive) | 1.01 (inactive) | 0.0635 (inactive) | 1.05 (inactive) | 0.632 | 1.39 (inactive) | 1.02 (inactive) | 1.61 | 0.188 | -0.111 | 0.814 | -1.75 | -2.8 | -1.19 | -0.11 (inactive) | -0.643 | -0.113 | 1.63 (inactive) |
